Consider 57 compounds from PubChem BioAssay AID588397 (National Center for Advancing Translational Sciences (NCATS), 2011).

Values joined by “and” are separate entries in the source; they are usually repeats but may differ in a detail not shown here. Equal values may be shown once. The whole screen tested about 1,300 compounds, of which about 1,000 (77%) were called active. About 7% were inconclusive and are not listed. The call rests on the fitted dose curve; in most records, active means well fitted inhibition curve with a large enough effect; inconclusive means small, poorly fitted or top-dose-only effect; inactive means no such curve, though single readings can be large or run the other way. The set was probably picked from earlier hits. The list shows a part of the results.
Potency means the concentration at half of the fitted maximal effect.

This assay can be described thus: qHTS of small molecules that selectively kill Giardia lamblia: Hit Validation.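 Further: viability measured as ATP content by luminescence so killing lowers signal; nearly all actives have a fitted effect of over 65% in size.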 The note with it: Giardia lamblia trophozoite viability, dose-response; series mostly up to 38.3 µM. In a few lines:
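Trophozoite viability was measured as ATP-dependent luminescence, read 15-30 min after reagent addition. Before that, parasites at 100 cells/well were exposed to compounds for 48 h, anaerobically, at 37 deg C.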
A general note: qHTS replaces the single test concentration by a dilution series.
With `CSCCC(NS(=O)(=O)c1ccc2c(c1)OCCO2)C(=O)N(C)Cc1ccccc1F` (configuration not stated), the Potency entry is “inactive”.

On to `Cc1onc(-c2ccccc2)c1C(=O)N(Cc1ccccc1)C(C)C`, for which the Potency result is “inactive”.

In the case of `CCN(C(=O)C1CCN(S(=O)(=O)c2ccc3c(c2)oc(=O)n3C)CC1)c1cccc(C)c1`, the Potency result is “inactive”.

Take `Cc1cc(C(=O)N/N=C/c2ccc([N+](=O)[O-])o2)c(C)o1`: the Potency is 0.579 µM (active).

Take `Cc1cccc(NC(=O)c2ccc([N+](=O)[O-])s2)c1C`: the Potency is 3.26 µM (active).

For the compound `CCN(CC)CCOC(=O)c1ccc(N/C=C(/C#N)c2nc(-c3cc4ccccc4oc3=O)cs2)cc1`, the Potency was 0.516 µM (active).

As to `CCCC[n+]1c(/C=C/c2c(OC)cc(OC)cc2OC)ccc2ccccc21`, the Potency entry was “inactive”.

In the case of `NC(=O)CCn1c(C(=O)c2cccc([N+](=O)[O-])c2)c2ccccc2[n+]1[O-]`, the Potency was 4.1 µM (active).

As for `NC(=O)c1ccsc1NC(=O)c1ccc(N2CCCC2=O)cc1`, the Potency is 2.59 µM (active).

For `COc1cccc(/C=C/c2ccc3ccccc3n2)c1OC(C)=O`, the Potency is 8.18 µM (active).

On to `COc1ccc(OC)c2sc(N3CCN(C(=O)c4ccc([N+](=O)[O-])s4)CC3)nc12`, for which the Potency is 2.59 µM (active).

As for `Cc1[nH]c2ccccc2c1C(=O)C(C)OC(=O)c1ccc([N+](=O)[O-])o1` (configuration not stated), the Potency is 1.83 µM (active).

In the case of `O=C1NC(=O)/C(=C\c2ccc(Oc3ccc([N+](=O)[O-])cn3)cc2)S1`, the Potency is 9.18 µM (active).

As for `Cc1ncc([N+](=O)[O-])n1CCOC(=O)c1ccc(Br)cc1`, the Potency is 1.16 µM (active).

For `N#Cc1c(NC(=O)c2ccc([N+](=O)[O-])o2)sc2c1CCC2`, the Potency was 0.365 µM (active).

Consider `CC(NC(=O)COc1cccnc1[N+](=O)[O-])c1ccc(Cl)cc1Cl` (configuration not stated), for which the Potency is 3.26 µM (active).

Take `O=C(CCCn1cnc([N+](=O)[O-])n1)Nc1ccc(F)c(Cl)c1`: the Potency was 3.65 µM (active).

Regarding `CCOc1ccccc1NS(=O)(=O)c1c[nH]c(C(=O)OC)c1`, the Potency result is “inactive”.

Regarding `CC1=NN(c2nc3ccccc3[nH]2)C(=O)/C1=C/N(C)C`, the Potency was 3.65 µM (active).

As for `COc1cc(/C=C2\SC(=O)N(Cc3ccc(F)cc3)C2=O)cc([N+](=O)[O-])c1O`, the Potency is 1.83 µM (active).

Consider `O=[N+]([O-])c1ccc(O/N=[N+](\[O-])N2CCCCC2)c([N+](=O)[O-])c1`, for which the Potency is 5.16 µM (active).

Consider `COc1ccc(/C(O)=C2/C(=O)C(=O)N(CCCN3CCOCC3)C2c2ccc(N(C)C)cc2)cc1` (configuration not stated), for which the Potency entry is “inactive”.

For the compound `CCN(CC(=O)NCc1cccs1)C(=O)c1ccc([N+](=O)[O-])o1`, the Potency was 0.41 µM (active).

Take `CCCSc1nc2c(cnn2-c2ccc(C)c(C)c2)c(=O)[nH]1`: the Potency entry was “inactive”.

On to `CC(=O)Nc1ccc(S(=O)(=O)N(CCc2ccccc2)CC(=O)N/N=C/c2ccc(C(=O)O)cc2)cc1`, for which the Potency result is “inactive”.

For `Cc1ccn(-c2ccc(NC(=O)c3cccs3)cc2)n1`, the Potency was 16.3 µM (active).

In the case of `O=[N+]([O-])c1ccccc1S(=O)(=O)Oc1ccc(/C=N/n2cnnc2)cc1`, the Potency is 0.516 µM (active).

Consider `CSc1cccc(NS(=O)(=O)c2cn(C)cn2)c1`, for which the Potency entry is “inactive”.

For the compound `O=C(Nc1ccc(S(=O)(=O)N2CCCC2)cc1)c1ccc([N+](=O)[O-])o1`, the Potency is 1.16 µM (active).

For `O=C(c1ccco1)N1CCN(Cc2cc(=O)c(OCc3ccc([N+](=O)[O-])cc3)co2)CC1`, the Potency was 0.183 µM (active).

Regarding `COc1ccc(CNC(=O)CSc2ccsc2[N+](=O)[O-])cc1`, the Potency is 1.63 µM (active).

For the compound `O=C(/C=C/c1cccc([N+](=O)[O-])c1)c1ccco1`, the Potency was 7.29 µM (active).

As for `Cc1ccc(NC(=O)COc2cccnc2[N+](=O)[O-])cc1S(=O)(=O)N1CCCCC1`, the Potency is 4.1 µM (active).

On to `O=c1cc(-c2ccccc2)[nH]c2cc(Cl)ccc12`, for which the Potency result is “inactive”.

With `Cc1ncc([N+](=O)[O-])n1CCOC(=O)Nc1ccc(Cl)c(Cl)c1`, the Potency was 0.23 µM (active).

As for `Cc1nc2ccccn2c1C(=O)N/N=C/c1ccc([N+](=O)[O-])o1`, the Potency is 1.83 µM (active).

In the case of `COC(=O)c1ccc(Nc2ccc3nonc3c2[N+](=O)[O-])cc1`, the Potency was 2.05 µM (active).

Turning to `O=C(NNC(=O)c1ccc([N+](=O)[O-])o1)c1ccccc1`, the Potency is 0.516 µM (active).

With `O=C(Cc1cccs1)N/N=C\c1ccc([N+](=O)[O-])s1`, the Potency was 2.9 µM (active).

For the compound `O=C1CCCN1CCCN=c1c([N+](=O)[O-])nn(-c2ccc(Cl)cc2)n1O`, the Potency was 3.65 µM (active).

As to `[O-][n+]1c2cc(C(F)(F)F)ccc2c2n1CCN=C2c1ccc(Cl)cc1`, the Potency is 0.41 µM (active).

As to `O=[N+]([O-])c1nn(-c2ccc3c(c2)OCCO3)n(O)c1=NCCCO`, the Potency was 2.05 µM (active).

Regarding `COc1ccc(N2CCCC2)c(NC(=O)c2ccc([N+](=O)[O-])o2)c1`, the Potency is 0.516 µM (active).

Consider `COc1ccc2nc3cc(Cl)ccc3c(Nc3ccc(O)c(CN4CCN(C)CC4)c3)c2c1`, for which the Potency is 10.3 µM (active).

On to `CC(CC(=O)Nc1ncc([N+](=O)[O-])s1)c1ccccc1` (configuration not stated), for which the Potency was 0.206 µM (active).

`CC(C)C(=O)N1CCN(c2ccc(NC(=O)c3ccc([N+](=O)[O-])o3)cc2Cl)CC1`: the Potency was 1.03 µM (active).

On to `COc1ccccc1NS(=O)(=O)c1cccc(C(=O)N/N=C/c2ccc([N+](=O)[O-])o2)c1`, for which the Potency is 4.1 µM (active).

On to `Cc1onc(-c2ccccc2)c1NC(=O)N(Cc1ccccc1)C(C)C`, for which the Potency result was “inactive”.

`Cc1ccc2nsnc2c1NC(=O)c1ccc([N+](=O)[O-])o1`: the Potency is 3.26 µM (active).

For `Cc1nc2c(ccc3nc(NC(=O)c4ccc5c(c4)OCCO5)sc32)s1`, the Potency was 3.26 µM (active) and 3.65 µM (active).

In the case of `O=[N+]([O-])c1nn(-c2ccccc2)[n+]([O-])c1N1CCN(c2ccccc2F)CC1`, the Potency is 1.16 µM (active).

For the compound `CC1CCN(S(=O)(=O)c2cn(C)c(=O)n(C)c2=O)CC1`, the Potency entry is “inactive”.

Regarding `Cn1c(-c2ccc(C(=O)c3ccccc3)s2)nc2ccccc21`, the Potency was 3.26 µM (active).

In the case of `O=C(Nc1ccc(N2CCOCC2)cc1)c1ccc([N+](=O)[O-])o1`, the Potency was 0.579 µM (active).

Turning to `O=C(Nc1ccc2oc(-c3ccncc3)nc2c1)c1ccc([N+](=O)[O-])o1`, the Potency is 0.918 µM (active).

`Cc1ccc(Nc2nc(=O)c3cc([N+](=O)[O-])ccc3s2)cc1`: the Potency was 7.29 µM (active).

In the case of `CCc1cccc(N=c2c([N+](=O)[O-])nn(-c3ccc4c(c3)OCCO4)n2O)c1`, the Potency is 0.818 µM (active).
